Source: PubChem BioAssay (Tox21)
Inconclusive results are not listed. The source made the active and inactive calls. Unless noted, calls come from the whole dose curve; as a rule, active = well fitted curve in the direction sought with a large enough effect in the repeat runs; inconclusive = weak or mixed curves; inactive = no such curve, though single readings can be large; an effect the other way counts as inactive or inconclusive.

Experiments:
[1] = qHTS assay to identify small molecule agonists of the peroxisome proliferator-activated receptor delta (PPARd) signaling pathway - cell viability counter screen (AID 743211); note: nearly all actives have a fitted effect of over 55% in size; note: potency is the fitted concentration of half-maximal effect
Outline: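 qHTS cell viability: PPARd-bla HEK293H; 17 h cpd, 37C; CellTiter-Glo, luminescence at 30 min RT.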

[2] = qHTS assay to identify small molecule agonists of the farnesoid-X-receptor (FXR) signaling pathway - cell viability counter screen (AID 743218); note: nearly all actives have a fitted effect of over 45% in size; note: potency is the fitted concentration of half-maximal effect
Outline: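 In GeneBLAzer FXR-UAS-bla HEK 293T cells, compounds act for 16 h at 37 C. Cell viability is then scored in the reporter wells by CellTiter-Glo, 30 min at RT, luminescence.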

[3] = biological target: Bile acid receptor (Homo sapiens) (UniProt Q96RI1); experiment: qHTS assay to identify small molecule agonists of the farnesoid-X-receptor (FXR) signaling pathway (AID 743220; active = well fitted activation curve with a large enough effect in the signal ratio in the repeat runs, not every such curve was filed as active; the % refers to the signal ratio)
Sequence of Bile acid receptor (Homo sapiens) (Q96RI1 whole entry, looked up): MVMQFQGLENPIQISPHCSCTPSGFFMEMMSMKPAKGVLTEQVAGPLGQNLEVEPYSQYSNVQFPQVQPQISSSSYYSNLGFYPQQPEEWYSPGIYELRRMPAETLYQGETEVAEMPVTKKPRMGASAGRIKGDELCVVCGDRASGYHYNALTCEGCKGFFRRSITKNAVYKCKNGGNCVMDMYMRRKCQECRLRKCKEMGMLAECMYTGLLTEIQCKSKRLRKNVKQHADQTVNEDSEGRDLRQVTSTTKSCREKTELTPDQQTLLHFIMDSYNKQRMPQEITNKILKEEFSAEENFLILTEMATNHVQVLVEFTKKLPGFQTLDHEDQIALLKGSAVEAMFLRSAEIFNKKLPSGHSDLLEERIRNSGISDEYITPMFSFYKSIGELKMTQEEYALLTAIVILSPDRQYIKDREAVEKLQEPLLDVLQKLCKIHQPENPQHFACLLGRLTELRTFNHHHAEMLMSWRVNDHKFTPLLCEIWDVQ
Outline: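 Beta-lactamase reporter under UAS control in GeneBLAzer FXR HEK 293T cells (5000/well) measured with LiveBLAzer FRET substrate after 2 h at room temperature. Compound exposure lasted 16 h at 37C.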

[4] = qHTS assay to identify small molecule antagonists of the farnesoid-X-receptor (FXR) signaling pathway - cell viability counter screen (AID 743221; active = well fitted cell-killing curve with a large enough effect in the repeat runs, not every such curve was filed as active; note: nearly all actives have a fitted effect of over 50% in size; note: potency is the fitted concentration of half-maximal effect)
Outline: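 After a 5 h settling period, FXR-bla HEK 293T cells receive compound and chenodeoxycholic acid (50 uM final) and incubate 16 h at 37 C; CellTiter-Glo luminescence, read after 30 min at room temperature, reports cell viability.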

[5] = qHTS assay to identify small molecule antagonists of the vitamin D receptor (VDR) signaling pathway - cell viability counter screen (AID 743225); note: nearly all actives have a fitted effect of over 50% in size; note: potency is the fitted concentration of half-maximal effect
Outline: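 Parallel cytotoxicity test: VDR-UAS-bla HEK 293T, 3 nM (final) 1-alpha,25-dihydroxyvitamin D3 with test compound, 16 h, 37C. Endpoint is CellTiter-Glo luminescence in the same wells.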

[6] = qHTS assay to identify small molecule agonists of the NFkB signaling pathway - cell viability counter screen (AID 1159515; calls by dose curve; note: series mostly up to about 61 µM; nearly all actives have a fitted effect of over 55% in size)
Outline: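 Viability in NFkB-bla ME-180 cells was measured by CellTiter-Glo luminescence, 30 min room temperature, in wells already treated 5 hr with compounds and read for reporter FRET.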

[7] = qHTS assay to identify small molecule agonists of the endoplasmic reticulum stress response signaling pathway (AID 1159516; active = well fitted activation curve with a large enough effect in the signal ratio in the repeat runs, not every such curve was filed as active; the % refers to the signal ratio)
Outline: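 ER stress element reporter (bla) in HeLa. 1,500 cells/well, overnight attachment; 5 hr compound; 2 hr RT substrate; dual-emission fluorescence.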

[8] = qHTS assay to identify small molecule antagonists of the retinoid-related orphan receptor gamma (ROR-gamma) signaling pathway - cell viability counter screen (AID 1159520); note: nearly all actives have a fitted effect of over 50% in size
Outline: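 Tet-on ROR gamma CHO cells were given compounds for 2 hr, then doxycycline hyclate at 1 uM final, and incubated 16 hr at 37 C. Viability was measured as ATP content by CellTiter-Glo luminescence.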

[9] = biological target: Nuclear receptor ROR-gamma (Homo sapiens) (UniProt P51449); experiment: qHTS assay to identify small molecule antagonists of the retinoid-related orphan receptor gamma (ROR-gamma) signaling pathway (AID 1159521; note: nearly all actives have a fitted effect of over 50% in size; note: potency is the fitted concentration of half-maximal effect)
Outline: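 Decreased RORE-driven luciferase luminescence indicates antagonism. Tet-on RORγ CHO cells received compound, then 1 uM final doxycycline 2 h later; signal read after 16 h incubation.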

[10] = qHTS assay to identify small molecule agonists of the AP-1 signaling pathway - cell viability counter screen (AID 1159525; calls by dose curve; note: nearly all actives have a fitted effect of over 55% in size)
Outline: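 AP-1-bla ME-180 cells in Opti-MEM with 0.5% dialyzed FBS, compound exposure 5 h at 37 C in 15-point titration. Viability read in the same wells as ATP content by CellTiter-Glo luminescence, normalised to tetra-n-octylammonium bromide and DMSO controls.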

[11] = qHTS assay to identify small molecule agonists of the AP-1 signaling pathway (AID 1159526; calls by dose curve)
[12] = qHTS assay to identify small molecule antagonists of the peroxisome proliferator-activated receptor delta (PPARd) signaling pathway - cell viability counter screen (AID 743213); note: nearly all actives have a fitted effect of over 50% in size; note: potency is the fitted concentration of half-maximal effect
Outline: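 Agonist-stimulated (L165041, 300 nM final) HEK293H PPARd UAS-bla cells are exposed to compounds for 17 h at 37 C, and ATP-based luminescence (CellTiter-Glo) from the same wells reports cytotoxicity.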

[13] = biological target: Bile acid receptor (Homo sapiens) (UniProt Q96RI1); experiment: qHTS assay to identify small molecule antagonists of the farnesoid-X-receptor (FXR) signaling pathway (AID 743217; active = well fitted inhibition curve with a large enough effect in the signal ratio in the repeat runs, not every such curve was filed as active; the % refers to the signal ratio)
Outline: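 Beta-lactamase reporter under UAS control in HEK 293T cells; compound exposure 16 h at 37 °C in the presence of chenodeoxycholic acid (50 uM final); signal from B/G FRET substrate after 2 h at room temperature.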

[14] = biological target: Vitamin D3 receptor (Homo sapiens) (UniProt P11473); experiment: qHTS assay to identify small molecule agonists of the vitamin D receptor (VDR) signaling pathway (AID 743222; calls by dose curve)
Sequence of Vitamin D3 receptor (Homo sapiens) (P11473 whole entry, looked up): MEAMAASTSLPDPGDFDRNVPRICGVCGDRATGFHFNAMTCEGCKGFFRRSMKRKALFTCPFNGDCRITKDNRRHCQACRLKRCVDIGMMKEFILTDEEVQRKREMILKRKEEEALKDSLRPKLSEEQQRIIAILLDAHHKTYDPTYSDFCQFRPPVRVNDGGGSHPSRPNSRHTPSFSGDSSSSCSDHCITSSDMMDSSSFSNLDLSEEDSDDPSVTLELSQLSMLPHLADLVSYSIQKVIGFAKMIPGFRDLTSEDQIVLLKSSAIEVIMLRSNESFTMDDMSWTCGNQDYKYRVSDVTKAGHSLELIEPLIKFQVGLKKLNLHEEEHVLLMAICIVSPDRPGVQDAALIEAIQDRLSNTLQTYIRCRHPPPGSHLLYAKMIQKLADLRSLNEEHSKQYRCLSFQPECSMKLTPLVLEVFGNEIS
Outline: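 Agonist activity measured in VDR-bla reporter cells. Exposure 16 h, 37C, 5% CO2; detection by B/G FRET substrate, 2 h RT.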

[15] = biological target: Peroxisome proliferator-activated receptor delta (Homo sapiens) (UniProt Q03181); experiment: qHTS assay to identify small molecule agonists of the peroxisome proliferator-activated receptor delta (PPARd) signaling pathway (AID 743212; calls by dose curve)
Sequence of Peroxisome proliferator-activated receptor delta (Homo sapiens) (Q03181 whole entry, looked up): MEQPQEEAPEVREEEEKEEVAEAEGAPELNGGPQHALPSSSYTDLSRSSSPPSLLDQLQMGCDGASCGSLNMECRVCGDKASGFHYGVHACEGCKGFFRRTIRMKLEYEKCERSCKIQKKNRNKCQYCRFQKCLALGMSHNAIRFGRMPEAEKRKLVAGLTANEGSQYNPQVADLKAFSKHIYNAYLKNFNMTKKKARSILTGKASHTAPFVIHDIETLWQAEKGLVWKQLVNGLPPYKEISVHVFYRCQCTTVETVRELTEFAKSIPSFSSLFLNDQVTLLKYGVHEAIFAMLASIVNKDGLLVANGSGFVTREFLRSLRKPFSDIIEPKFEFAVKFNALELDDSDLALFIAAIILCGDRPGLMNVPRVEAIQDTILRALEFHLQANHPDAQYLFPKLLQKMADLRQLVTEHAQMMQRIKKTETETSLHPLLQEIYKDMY
Outline: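 Quantitative high-throughput agonist screen in a HEK293H beta-lactamase reporter line under UAS control. Compounds in DMSO, at 37 C. Fluorescence read after 2 h with FRET substrate at room temperature.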

[16] = biological target: Peroxisome proliferator-activated receptor delta (Homo sapiens) (UniProt Q03181); experiment: qHTS assay to identify small molecule antagonists of the peroxisome proliferator-activated receptor delta (PPARd) signaling pathway (AID 743215; active = well fitted inhibition curve with a large enough effect in the signal ratio in the repeat runs, not every such curve was filed as active; the % refers to the signal ratio; note: series mostly up to about 62 µM)
Outline: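 Antagonist-mode beta-lactamase reporter screen: HEK293H cells with UAS-bla under PPARd control, stimulated by 300 nM L165041 (final) alongside test compound for 17 h at 37 C, then FRET fluorescence after 2 h substrate incubation.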

[17] = qHTS assay to identify small molecule agonists of the vitamin D receptor (VDR) signaling pathway - cell viability counter screen (AID 743224); note: nearly all actives have a fitted effect of over 50% in size; note: potency is the fitted concentration of half-maximal effect
Outline: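 VDR-bla cell line, quantitative HTS format; 16 h compound incubation (37C, 5% CO2); ATP-based CellTiter-Glo luminescence measured in the reporter assay wells.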

[18] = qHTS assay to identify small molecule agonists of the endoplasmic reticulum stress response signaling pathway - cell viability counter screen (AID 1159517; calls by dose curve)
Outline: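 Counter-screen wells were identical to the reporter wells. Cells were plated at 1,500 per well and dosed for 5 hr, then read for luminescence 30 min after CellTiter-Glo addition.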

[19] = biological target: Vitamin D3 receptor (Homo sapiens) (UniProt P11473); experiment: qHTS assay to identify small molecule antagonists of the vitamin D receptor (VDR) signaling pathway (AID 743223; active = well fitted inhibition curve with a large enough effect in the signal ratio in the repeat runs, not every such curve was filed as active; the % refers to the signal ratio)
Outline: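 Reporter line VDR-bla; stimulus 1alpha,25-(OH)2 vitamin D3, 3 nM final; compound co-addition, 16 h 37C/5% CO2; LiveBLAzer B/G substrate 2 h RT; fluorescence intensity.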

Measured: Potency

Nc1nc(-c2ccc([N+](=O)[O-])cc2)cs1
not listed: [12] | [13] | [14] | [15] | [16] | [17] | [18] | [19]
inactive: all other assays above

O=C1NC(=O)c2cccc3cccc1c23
not listed: [4] | [10] | [15] | [16] | [17] | [18] | [19]
inactive: all other assays above

CC(C)OC(=O)c1ccccc1C(=O)OC(C)C
not listed: [2] | [7] | [8] | [19]
inactive: all other assays above

CC(CN(CCN(CC(C)OCCO)CC(C)OCCO)CC(C)OCCO)OCCO (stereo not drawn)
not listed: [1] | [3] | [4] | [12] | [13] | [18]
inactive: all other assays above

O[C@@H](CNC[C@H](O)[C@H]1CCc2cc(F)ccc2O1)[C@@H]1CCc2cc(F)ccc2O1
active: [1] 23.7 µM | [12] 23.7 µM | [2] 13.3 µM | [4] 29.8 µM | [17] 21.1 µM | [5] 21.3 µM | [9] 23.7 µM
inactive: [3] | [6] | [7] | [10] | [11]

CCCCCCCCCCCCCCCCCC(=O)OCC(CC)CCCC (stereo not drawn)
not listed: [3] | [7] | [8] | [13]
inactive: all other assays above

COc1cc(NCc2ccc3nc(N)nc(N)c3c2C)cc(OC)c1OC
active: [17] 0.15 µM
not listed: [1] | [2] | [4] | [5] | [7] | [12] | [13]
inactive: all other assays above

CC(=O)NNC(C)=O
not listed: [5] | [9] | [18]
inactive: all other assays above

O=C(O)CCC(=O)OC[C@@H](NC(=O)C(Cl)Cl)[C@H](O)c1ccc([N+](=O)[O-])cc1
not listed: [3] | [7] | [13] | [14] | [17] | [18] | [19]
inactive: all other assays above

CNCc1ccc(NC(=O)c2c[nH]c3c2C(=O)CCC3)cc1
not listed: [3] | [8] | [13] | [18]
inactive: all other assays above

CCOC(=O)Oc1ccc(CCNC(=O)[C@H](CCSC)NC(C)=O)cc1OC(=O)OCC
not listed: [3] | [13] | [14] | [17] | [18] | [19]
inactive: all other assays above

O=C(O)CCC(=O)c1ccc(-c2ccccc2)cc1
not listed: [7] | [17]
inactive: all other assays above

CC(C)(C)S
not listed: [7] | [14] | [19]
inactive: all other assays above

CC(C)COC(=O)c1ccc(O)cc1
not listed: [11] | [18]
inactive: all other assays above

CC(C)(O)c1coc(S(=O)(=O)NC(=O)Nc2c3c(cc4c2CCC4)CCC3)c1
not listed: [7] | [15] | [16] | [18]
inactive: all other assays above

CC(=O)C(C)=O
not listed: [7] | [17]
inactive: all other assays above

CC(=O)NCCO
not listed: [1] | [3] | [7] | [13]
inactive: all other assays above
